# How the values were obtained:
# [1] = target: T1, Mitogen-activated protein kinase 12 (Homo sapiens) (UniProt P53778); settings: at 1 µM;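 further: values are averaged p38gamma kinase inhibition readings, compounds tested at 1 µM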
# T1 sequence (whole entry): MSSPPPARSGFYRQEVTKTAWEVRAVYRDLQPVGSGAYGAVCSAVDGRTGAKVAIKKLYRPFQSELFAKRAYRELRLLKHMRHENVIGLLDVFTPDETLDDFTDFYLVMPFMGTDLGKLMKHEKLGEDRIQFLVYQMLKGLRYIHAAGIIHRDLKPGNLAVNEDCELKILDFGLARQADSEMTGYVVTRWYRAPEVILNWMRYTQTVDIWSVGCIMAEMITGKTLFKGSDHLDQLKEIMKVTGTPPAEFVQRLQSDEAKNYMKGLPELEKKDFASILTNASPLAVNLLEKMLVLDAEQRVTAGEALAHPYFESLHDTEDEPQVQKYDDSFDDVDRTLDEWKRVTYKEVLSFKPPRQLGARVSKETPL
# [2] = target: SRSF protein kinase 1 (Homo sapiens) (UniProt Q96SB4); settings: at 0.1 µM
# [3] = target: SRSF protein kinase 1 (Homo sapiens) (UniProt Q96SB4); settings: at 1 µM
# [4] = target: Phosphatidylinositol 4,5-bisphosphate 3-kinase catalytic subunit alpha isoform (Homo sapiens) (UniProt P42336); settings: at 0.1 µM
# [5] = target: Phosphatidylinositol 4,5-bisphosphate 3-kinase catalytic subunit alpha isoform (Homo sapiens) (UniProt P42336); settings: at 1 µM
# [6] = target: T2, Phosphatidylinositol 4,5-bisphosphate 3-kinase catalytic subunit delta isoform (Homo sapiens) (UniProt O00329); settings: at 0.1 µM
# T2 sequence (whole entry): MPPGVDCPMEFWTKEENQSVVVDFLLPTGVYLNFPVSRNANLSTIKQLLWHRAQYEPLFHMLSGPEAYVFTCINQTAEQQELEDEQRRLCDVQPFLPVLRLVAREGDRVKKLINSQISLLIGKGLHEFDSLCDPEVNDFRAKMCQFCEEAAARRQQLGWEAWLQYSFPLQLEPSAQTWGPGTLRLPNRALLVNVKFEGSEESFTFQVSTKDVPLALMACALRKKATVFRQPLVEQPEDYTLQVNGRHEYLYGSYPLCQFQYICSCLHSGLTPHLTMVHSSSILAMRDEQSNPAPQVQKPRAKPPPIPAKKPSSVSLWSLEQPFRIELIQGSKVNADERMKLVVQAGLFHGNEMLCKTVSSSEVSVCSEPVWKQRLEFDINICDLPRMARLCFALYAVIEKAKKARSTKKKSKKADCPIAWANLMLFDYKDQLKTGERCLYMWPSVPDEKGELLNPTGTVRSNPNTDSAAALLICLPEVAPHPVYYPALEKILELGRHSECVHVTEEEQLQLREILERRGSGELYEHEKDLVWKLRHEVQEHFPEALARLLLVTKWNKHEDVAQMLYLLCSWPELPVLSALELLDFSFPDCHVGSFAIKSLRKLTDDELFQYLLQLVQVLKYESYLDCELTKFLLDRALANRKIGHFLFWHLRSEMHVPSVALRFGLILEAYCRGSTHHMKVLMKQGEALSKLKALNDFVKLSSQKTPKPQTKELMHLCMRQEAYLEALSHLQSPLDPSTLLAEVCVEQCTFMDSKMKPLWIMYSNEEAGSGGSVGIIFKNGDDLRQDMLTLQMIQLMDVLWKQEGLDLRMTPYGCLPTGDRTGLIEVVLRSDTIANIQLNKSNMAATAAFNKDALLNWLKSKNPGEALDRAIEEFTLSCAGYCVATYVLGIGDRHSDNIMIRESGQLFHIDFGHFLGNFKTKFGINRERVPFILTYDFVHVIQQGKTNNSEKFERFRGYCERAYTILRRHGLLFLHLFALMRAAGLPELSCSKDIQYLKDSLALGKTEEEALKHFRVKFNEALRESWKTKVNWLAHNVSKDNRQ
# [7] = target: T2, Phosphatidylinositol 4,5-bisphosphate 3-kinase catalytic subunit delta isoform (Homo sapiens); settings: at 1 µM
# [8] = target: Phosphatidylinositol 4-kinase beta (Homo sapiens) (UniProt Q9UBF8); settings: at 0.1 µM
# [9] = target: Phosphatidylinositol 4-kinase beta (Homo sapiens) (UniProt Q9UBF8); settings: at 1 µM
# [10] = target: Sphingosine kinase 1 (Homo sapiens) (UniProt Q9NYA1); settings: at 0.1 µM
# [11] = target: Sphingosine kinase 1 (Homo sapiens) (UniProt Q9NYA1); settings: at 1 µM
# [12] = target: T3, Sphingosine kinase 2 (Homo sapiens) (UniProt Q9NRA0); settings: at 0.1 µM
# T3 sequence (whole entry): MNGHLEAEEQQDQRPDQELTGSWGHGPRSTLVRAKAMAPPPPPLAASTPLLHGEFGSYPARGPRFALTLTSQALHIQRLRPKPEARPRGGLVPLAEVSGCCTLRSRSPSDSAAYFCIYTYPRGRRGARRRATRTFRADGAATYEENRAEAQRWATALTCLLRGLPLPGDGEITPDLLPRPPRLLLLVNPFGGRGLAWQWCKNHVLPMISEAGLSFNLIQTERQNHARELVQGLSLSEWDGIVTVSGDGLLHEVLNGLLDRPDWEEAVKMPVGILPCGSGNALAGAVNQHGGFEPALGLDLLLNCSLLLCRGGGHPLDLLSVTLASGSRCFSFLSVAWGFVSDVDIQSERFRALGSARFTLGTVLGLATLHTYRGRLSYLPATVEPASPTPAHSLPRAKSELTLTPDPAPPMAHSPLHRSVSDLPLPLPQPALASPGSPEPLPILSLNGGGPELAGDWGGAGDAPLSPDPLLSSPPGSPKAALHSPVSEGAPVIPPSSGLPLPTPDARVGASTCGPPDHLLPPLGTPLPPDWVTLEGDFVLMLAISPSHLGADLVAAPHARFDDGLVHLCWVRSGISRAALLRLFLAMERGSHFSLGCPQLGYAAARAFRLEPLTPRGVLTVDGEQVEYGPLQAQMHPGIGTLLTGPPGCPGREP
# [13] = target: T3, Sphingosine kinase 2 (Homo sapiens); settings: at 1 µM
# [14] = target: Casein kinase II subunit alpha (Homo sapiens) (UniProt P68400); settings: at 0.1 µM
# [15] = target: Casein kinase II subunit alpha (Homo sapiens) (UniProt P68400); settings: at 1 µM
# [16] = target: T4, Inhibitor of nuclear factor kappa-B kinase subunit alpha (Homo sapiens) (UniProt O15111); settings: at 0.1 µM
# T4 sequence (whole entry): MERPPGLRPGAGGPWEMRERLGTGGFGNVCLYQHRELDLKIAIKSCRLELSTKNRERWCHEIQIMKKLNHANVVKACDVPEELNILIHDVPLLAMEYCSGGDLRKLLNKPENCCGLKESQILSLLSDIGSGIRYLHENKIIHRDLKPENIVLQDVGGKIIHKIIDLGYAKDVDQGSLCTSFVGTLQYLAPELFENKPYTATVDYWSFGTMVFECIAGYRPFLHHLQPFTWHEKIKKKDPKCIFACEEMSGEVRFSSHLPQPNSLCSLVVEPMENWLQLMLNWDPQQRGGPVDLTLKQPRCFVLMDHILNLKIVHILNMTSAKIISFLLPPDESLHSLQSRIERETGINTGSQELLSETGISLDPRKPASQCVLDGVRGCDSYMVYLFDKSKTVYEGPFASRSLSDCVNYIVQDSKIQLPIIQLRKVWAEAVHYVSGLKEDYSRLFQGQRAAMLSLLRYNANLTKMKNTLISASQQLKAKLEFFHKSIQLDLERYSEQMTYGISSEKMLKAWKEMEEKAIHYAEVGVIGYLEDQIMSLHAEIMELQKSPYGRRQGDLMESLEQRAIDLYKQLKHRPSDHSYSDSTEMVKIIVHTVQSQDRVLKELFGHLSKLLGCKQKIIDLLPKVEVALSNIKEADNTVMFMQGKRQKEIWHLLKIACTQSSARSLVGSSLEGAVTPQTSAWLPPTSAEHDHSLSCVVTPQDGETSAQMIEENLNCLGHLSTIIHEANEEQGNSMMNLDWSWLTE
# [17] = target: T4, Inhibitor of nuclear factor kappa-B kinase subunit alpha (Homo sapiens); settings: at 1 µM
# [18] = target: T5, Inhibitor of nuclear factor kappa-B kinase subunit beta (Homo sapiens) (UniProt O14920); settings: at 0.1 µM
# T5 sequence (whole entry): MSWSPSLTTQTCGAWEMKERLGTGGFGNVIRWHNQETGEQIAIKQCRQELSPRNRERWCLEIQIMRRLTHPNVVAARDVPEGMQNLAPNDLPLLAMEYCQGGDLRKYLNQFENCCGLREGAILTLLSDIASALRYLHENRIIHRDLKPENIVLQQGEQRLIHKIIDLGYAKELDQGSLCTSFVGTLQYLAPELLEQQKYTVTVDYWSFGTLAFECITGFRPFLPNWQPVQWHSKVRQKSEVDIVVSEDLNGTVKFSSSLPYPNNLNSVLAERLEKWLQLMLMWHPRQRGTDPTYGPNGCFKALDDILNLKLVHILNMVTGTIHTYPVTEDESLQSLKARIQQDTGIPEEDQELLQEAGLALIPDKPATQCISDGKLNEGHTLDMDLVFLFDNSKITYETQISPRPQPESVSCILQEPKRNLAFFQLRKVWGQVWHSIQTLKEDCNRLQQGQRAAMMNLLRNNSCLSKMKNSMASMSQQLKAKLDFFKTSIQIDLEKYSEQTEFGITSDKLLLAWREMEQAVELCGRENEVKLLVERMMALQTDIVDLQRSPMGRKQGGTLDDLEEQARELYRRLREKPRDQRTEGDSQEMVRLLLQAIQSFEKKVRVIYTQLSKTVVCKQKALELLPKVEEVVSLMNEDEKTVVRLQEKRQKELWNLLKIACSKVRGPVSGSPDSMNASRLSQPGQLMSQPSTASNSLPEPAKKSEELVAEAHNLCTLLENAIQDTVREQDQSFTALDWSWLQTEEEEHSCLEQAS
# [19] = target: T5, Inhibitor of nuclear factor kappa-B kinase subunit beta (Homo sapiens); settings: at 1 µM
# [20] = target: T6, Inhibitor of nuclear factor kappa-B kinase subunit epsilon (Homo sapiens) (UniProt Q14164); settings: at 0.1 µM;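 further: mean inhibition of IKKε reported, from the GSK PKIS dataset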
# T6 sequence (whole entry): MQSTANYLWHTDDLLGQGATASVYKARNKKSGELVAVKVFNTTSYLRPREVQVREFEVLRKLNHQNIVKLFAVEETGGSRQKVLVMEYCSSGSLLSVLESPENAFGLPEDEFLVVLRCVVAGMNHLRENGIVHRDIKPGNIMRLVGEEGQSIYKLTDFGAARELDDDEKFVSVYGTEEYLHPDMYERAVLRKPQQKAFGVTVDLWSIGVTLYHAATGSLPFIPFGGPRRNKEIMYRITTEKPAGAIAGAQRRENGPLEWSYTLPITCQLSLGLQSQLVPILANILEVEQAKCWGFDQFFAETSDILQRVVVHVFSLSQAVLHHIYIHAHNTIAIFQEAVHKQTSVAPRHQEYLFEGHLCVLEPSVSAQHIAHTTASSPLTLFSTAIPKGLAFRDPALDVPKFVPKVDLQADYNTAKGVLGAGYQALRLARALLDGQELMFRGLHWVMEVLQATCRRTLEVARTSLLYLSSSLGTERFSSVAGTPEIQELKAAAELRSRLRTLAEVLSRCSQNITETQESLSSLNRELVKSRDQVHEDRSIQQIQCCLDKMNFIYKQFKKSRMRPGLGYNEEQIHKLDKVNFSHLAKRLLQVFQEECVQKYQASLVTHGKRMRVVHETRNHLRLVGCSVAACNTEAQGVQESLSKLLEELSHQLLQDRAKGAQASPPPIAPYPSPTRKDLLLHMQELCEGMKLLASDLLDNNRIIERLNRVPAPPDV
# SRSF protein kinase 1 (Homo sapiens), sequence (Q96SB4 whole entry, canonical isoform): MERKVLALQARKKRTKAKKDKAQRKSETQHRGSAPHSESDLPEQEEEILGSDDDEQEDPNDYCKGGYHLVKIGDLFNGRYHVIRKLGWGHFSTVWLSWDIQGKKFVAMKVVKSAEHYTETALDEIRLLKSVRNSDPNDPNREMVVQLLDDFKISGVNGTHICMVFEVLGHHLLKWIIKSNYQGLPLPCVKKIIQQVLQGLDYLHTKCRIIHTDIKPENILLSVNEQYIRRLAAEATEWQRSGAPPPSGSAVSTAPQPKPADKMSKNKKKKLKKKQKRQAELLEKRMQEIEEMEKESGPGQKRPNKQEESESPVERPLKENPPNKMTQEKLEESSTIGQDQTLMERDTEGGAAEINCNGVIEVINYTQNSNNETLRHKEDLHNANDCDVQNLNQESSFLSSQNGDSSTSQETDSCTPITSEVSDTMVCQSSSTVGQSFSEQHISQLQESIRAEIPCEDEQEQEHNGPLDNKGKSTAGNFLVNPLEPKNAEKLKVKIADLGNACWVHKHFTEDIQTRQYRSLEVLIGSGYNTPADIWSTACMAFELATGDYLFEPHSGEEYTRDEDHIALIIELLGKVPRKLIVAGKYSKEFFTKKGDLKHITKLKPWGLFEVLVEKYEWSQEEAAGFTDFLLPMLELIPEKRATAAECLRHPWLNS
# Phosphatidylinositol 4,5-bisphosphate 3-kinase catalytic subunit alpha isoform (Homo sapiens), sequence (P42336 whole entry, canonical isoform): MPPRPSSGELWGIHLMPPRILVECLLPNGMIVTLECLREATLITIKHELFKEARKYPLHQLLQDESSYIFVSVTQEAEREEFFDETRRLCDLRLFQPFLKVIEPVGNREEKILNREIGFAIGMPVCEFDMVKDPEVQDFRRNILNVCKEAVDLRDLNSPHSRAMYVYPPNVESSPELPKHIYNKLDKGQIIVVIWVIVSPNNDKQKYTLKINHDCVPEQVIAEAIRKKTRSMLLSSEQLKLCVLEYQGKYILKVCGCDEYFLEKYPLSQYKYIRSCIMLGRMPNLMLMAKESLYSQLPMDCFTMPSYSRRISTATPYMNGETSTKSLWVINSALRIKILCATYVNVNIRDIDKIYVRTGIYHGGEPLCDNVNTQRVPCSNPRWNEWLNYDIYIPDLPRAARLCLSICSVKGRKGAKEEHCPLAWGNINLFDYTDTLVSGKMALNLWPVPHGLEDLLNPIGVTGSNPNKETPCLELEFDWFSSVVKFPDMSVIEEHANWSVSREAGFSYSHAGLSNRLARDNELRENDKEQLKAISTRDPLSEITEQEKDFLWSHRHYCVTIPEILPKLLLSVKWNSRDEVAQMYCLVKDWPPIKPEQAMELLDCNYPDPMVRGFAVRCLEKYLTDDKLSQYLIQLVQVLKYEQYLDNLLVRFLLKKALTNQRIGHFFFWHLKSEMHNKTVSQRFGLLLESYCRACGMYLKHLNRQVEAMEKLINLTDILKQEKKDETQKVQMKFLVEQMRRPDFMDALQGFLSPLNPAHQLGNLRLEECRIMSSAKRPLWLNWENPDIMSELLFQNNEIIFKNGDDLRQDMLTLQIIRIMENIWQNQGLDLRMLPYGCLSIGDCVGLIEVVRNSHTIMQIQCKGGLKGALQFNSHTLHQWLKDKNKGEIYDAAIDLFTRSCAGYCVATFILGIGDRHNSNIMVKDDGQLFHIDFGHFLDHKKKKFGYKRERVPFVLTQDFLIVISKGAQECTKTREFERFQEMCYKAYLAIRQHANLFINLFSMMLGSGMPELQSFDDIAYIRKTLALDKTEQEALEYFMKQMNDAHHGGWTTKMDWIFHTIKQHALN
# Phosphatidylinositol 4-kinase beta (Homo sapiens), sequence (Q9UBF8 2-816 limits assumed): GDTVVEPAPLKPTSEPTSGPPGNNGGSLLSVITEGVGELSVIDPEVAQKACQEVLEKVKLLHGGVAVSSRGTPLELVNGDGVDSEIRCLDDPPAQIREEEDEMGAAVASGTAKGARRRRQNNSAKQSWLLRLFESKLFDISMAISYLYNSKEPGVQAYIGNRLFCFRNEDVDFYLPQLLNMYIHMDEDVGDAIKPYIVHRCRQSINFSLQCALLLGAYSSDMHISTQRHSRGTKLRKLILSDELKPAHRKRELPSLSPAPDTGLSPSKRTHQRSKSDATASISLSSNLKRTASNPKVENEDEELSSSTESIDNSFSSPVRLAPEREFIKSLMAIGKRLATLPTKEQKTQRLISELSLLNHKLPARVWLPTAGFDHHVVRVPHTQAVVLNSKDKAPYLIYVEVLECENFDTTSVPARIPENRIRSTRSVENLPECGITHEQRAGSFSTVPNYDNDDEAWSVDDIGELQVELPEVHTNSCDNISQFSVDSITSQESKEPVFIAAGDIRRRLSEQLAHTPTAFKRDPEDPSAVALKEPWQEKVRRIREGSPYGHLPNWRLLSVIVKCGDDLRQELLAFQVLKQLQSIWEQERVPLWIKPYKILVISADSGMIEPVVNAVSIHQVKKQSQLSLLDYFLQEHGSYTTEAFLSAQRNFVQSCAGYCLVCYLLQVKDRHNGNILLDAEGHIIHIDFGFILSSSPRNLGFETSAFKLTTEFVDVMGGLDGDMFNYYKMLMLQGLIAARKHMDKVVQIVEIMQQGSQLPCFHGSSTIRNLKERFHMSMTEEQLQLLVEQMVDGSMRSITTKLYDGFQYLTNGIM
# Sphingosine kinase 1 (Homo sapiens), sequence (Q9NYA1 whole entry): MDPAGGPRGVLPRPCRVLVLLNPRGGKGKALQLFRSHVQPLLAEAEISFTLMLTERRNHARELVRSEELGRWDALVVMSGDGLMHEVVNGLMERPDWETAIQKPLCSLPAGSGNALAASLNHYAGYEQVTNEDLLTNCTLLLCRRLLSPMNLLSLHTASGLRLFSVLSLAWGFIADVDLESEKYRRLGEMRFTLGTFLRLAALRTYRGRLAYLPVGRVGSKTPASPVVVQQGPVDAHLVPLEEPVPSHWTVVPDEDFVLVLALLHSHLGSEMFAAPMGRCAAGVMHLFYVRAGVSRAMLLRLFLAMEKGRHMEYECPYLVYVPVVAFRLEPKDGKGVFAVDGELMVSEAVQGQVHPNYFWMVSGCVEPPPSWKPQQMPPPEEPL
# Casein kinase II subunit alpha (Homo sapiens), sequence (P68400 whole entry, looked up): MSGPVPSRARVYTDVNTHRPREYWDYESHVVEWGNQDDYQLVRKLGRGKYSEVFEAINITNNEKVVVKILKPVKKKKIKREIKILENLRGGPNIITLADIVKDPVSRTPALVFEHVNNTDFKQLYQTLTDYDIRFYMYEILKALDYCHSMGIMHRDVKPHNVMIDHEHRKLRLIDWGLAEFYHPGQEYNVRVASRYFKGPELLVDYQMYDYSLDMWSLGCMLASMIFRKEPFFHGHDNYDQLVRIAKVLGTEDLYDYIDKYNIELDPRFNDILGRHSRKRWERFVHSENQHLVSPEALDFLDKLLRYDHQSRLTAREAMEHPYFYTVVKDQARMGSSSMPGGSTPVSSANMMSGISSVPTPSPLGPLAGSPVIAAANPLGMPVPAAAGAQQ
SMILES,inhibition [1] [%],inhibition [2] [%],inhibition [3] [%],inhibition [4] [%],inhibition [5] [%],inhibition [6] [%],inhibition [7] [%],inhibition [8] [%],inhibition [9] [%],inhibition [10] [%],inhibition [11] [%],inhibition [12] [%],inhibition [13] [%],inhibition [14] [%],inhibition [15] [%],inhibition [16] [%],inhibition [17] [%],inhibition [18] [%],inhibition [19] [%],inhibition [20] [%]
Fc1ccc(-c2nn3ncccc3c2-c2ccnc(Nc3ccc4c(c3)OCCO4)n2)cc1,4.06,-3.43,-6.44,3.44,6.99,3.64,9.87,-5.48,-0.74,1.29,0.16,0,0.35,2.03,0.07,9.88,7.87,5.46,4.62,5.66
CC(=O)Nc1cccc(C#Cc2cncnc2Nc2ccc(OCc3cccc(F)c3)c(Cl)c2)c1,1.97,-1.41,-3.44,1.85,1.66,2.58,0.8,-0.32,-1.07,-0.47,-1.15,-0.41,-2.47,-0.51,-4.66,3.13,-2.41,2.6,-1.07,0.8
FC(F)(F)c1cccc(-c2nn3ncccc3c2-c2ccnc(Nc3ccc4c(c3)OCCO4)n2)c1,2.93,-2.68,-5.33,1.87,3.02,1.36,4,-4.9,3.59,-1.16,1.14,0.13,-0.65,0.21,-1.98,3.23,0.65,2.71,0.36,2.48
COC(=O)Nc1nc2ccc(S(=O)(=O)c3ccc(NC(=O)Nc4cc(C(F)(F)F)ccc4F)cc3)cc2[nH]1,2.36,-1.52,-4.55,0.87,2.69,2.19,2.98,1.19,1.36,-0.71,-2.79,-0.31,0.98,-0.42,-2.21,6.4,2.23,5.3,7.84,2.8
COc1ccc2[nH]c3c4[nH]c5ccc(OC)cc5c4c4c(c3c2c1)C(=O)NC4=O,1.03,-1,6.5,6.77,14.6,4.48,10.1,-1.55,-0.12,-3.65,-1.68,-2.46,-0.32,6.4,15.9,5.28,6.84,3.54,4.71,13.5
COC(=O)Nc1nc2ccc(Oc3ccc(NC(=O)Nc4cccc(Cl)c4)cc3)cc2[nH]1,0.02,-2.58,-2.98,-0.11,4.1,-0.7,3.93,3.19,-4.1,1.12,-0.57,0,0,4.68,1.84,-0.79,6.02,-0.04,1.06,4.59

# From ChEMBL document CHEMBL1961873, “Compounds: GSK PKIS; Assays: Nanosyn kinase panel” (2012)
